From PubChem BioAssay (NCATS)
Inconclusive results are not listed. A number with no mark means an inactive call. Active and inactive are the calls of the source. The call rests on the fitted dose curve; in most records, active means well fitted cell-killing curve with a large enough effect; inconclusive means small, poorly fitted or top-dose-only effect; inactive means no such curve, though single readings can be large or run the other way.

experiment: Cell Viability - LYMP2-001 (AID 921); conditions: LYMP2-001 lymphoblastoid cell viability; series mostly up to 92.2 µM; activity change, negative = cytotoxic: at the top concentration; further: nearly all actives have a fitted effect of over 70% in size;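 on activity change, negative = cytotoxic: 0% = DMSO only and full inhibition = tetraoctylammonium bromide control wells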
From the text: NIH Chemical Genomics Center [NCGC]
NIH Molecular Libraries Screening Centers Network [MLSCN]
National Institutes of Environmental Health Sciences [NIEHS]
National Toxicology Program [NTP]
We have developed a 1536-well cell-based assay for quantitative high throughput screening (qHTS) against a number of cell lines to determine in vitro cytotoxicity of small molecules. This particular assay uses a human lymphoblastoid cell line (LYMP2-001) purchased from Coriell Institute for Medical Research.
NCGC Assay Protocol Summary:
The CellTiter-Glo luminescent cell viability assay (Promega) is a homogeneous method to measure the number of viable cells in culture. The end point readout of this assay is based on quantitation of intracellular ATP, an indicator of metabolic activity, using the luciferase reaction. Luciferase catalyzes the oxidation of beetle Luciferin to oxyluciferin and light in the presence of ATP. The luminescent signal is proportional to amount of ATP present.
Using the CellTiter-Glo luminescent cell viability assay, the amount of cellular ATP was measured in the lymphoblastoid cell line with complete culture medium following compound treatment for 24 hours. The assay was performed in opaque white Kalypsys 1536-well plates. In the screen, tetraoctylammonium bromide was used as positive control. Library compounds were measured for their ability to cause acute toxicity in the cell line, as reflected by a decrease in intracellular ATP levels, in a concentration-dependent manner. […] AC50 values were determined from concentration-response data modeled with the standard Hill equation.
qHTS protocol for CellTiter Glo lymphoblastoid cellular assay
[Step] [Parameter] [Value] [Description]
1. Reagent; 5 uL; 2500 lymphoblastoid cells/well
2. Time; 5 hr; 37 C incubation
4. Controls; 23 nL; Tetraoctylammonium bromide 6.4pM to 92 uM
5. Time; 24 hr; 37 C incubation
6. Reagent; 5 uL; CellTiter Glo reagent
7. Time; 30 min; Room Temperature
8. Detection; Luminescence; Viewlux plate reader
Keywords: cell viability, cytotoxicity, lymphoblastoid cell line, luminescence, NTPHTS, NTPHTS_NCGC, NIEHS, DSSTox, MLSMR, MLSCN, NIH Roadmap, qHTS, NCGC
Potency means the concentration at half of the fitted maximal effect.

| SMILES | activity change, negative = cytotoxic [%] | Potency |
| --- | --- | --- |
| C#C[C@]1(O)CC[C@H]2[C@@H]3CCc4cc(O)ccc4[C@H]3CC[C@@]21C | -14.4 | – |
| CC(C)NCC(O)COc1cccc2ccccc12 (stereo not drawn) | -0.411 | – |
| NCCO | -25 | – |
| CN(C)CCC(c1ccc(Cl)cc1)c1ccccn1 (stereo not drawn) | 0.0281 | – |
| c1ccc2sc(SSc3nc4ccccc4s3)nc2c1 | -23.5 | – |
| Nc1ccc(O)c([N+](=O)[O-])c1 | -18.1 | – |
| N=C1N=C(N)c2cc3ccccc3cc21 | – | 39.8 µM (active) |
| COc1cc(CNC(=O)CCCC/C=C/C(C)C)ccc1O | -14.3 | – |
| O=C(O)/C=C\C(=O)O | -3.71 | – |
| S=c1[nH]c2ccccc2s1 | -26.8 | – |
| CCCOC(=O)c1ccc(O)cc1 | – | inactive |
| O=c1cc(-c2ccccc2)oc2ccccc12 | 3.69 | – |
| COc1cc(/C=C/C(=O)CC(=O)/C=C/c2ccc(O)c(OC)c2)ccc1O | – | 20 µM (active) |
| Nc1ccc(O)c(C(=O)O)c1 | 7.31 | – |
| O=C1CN(/N=C/c2ccc([N+](=O)[O-])o2)C(=O)N1 | -25.4 | – |
| O=C(O)c1cc(O)c(O)c(O)c1 | -20 | – |
| CN1CCC[C@H]1c1cccnc1 | -3.51 | – |
| CCCCCCCCCCCCCCCCCC(=O)O | -1.3 | – |
| Nc1nc2ccc([N+](=O)[O-])cc2s1 | -6.32 | – |
| Nc1ccc([N+](=O)[O-])cc1O | -6.13 | – |
| CN(C)c1ccc(N=NS(=O)(=O)O)cc1 | -27.2 | – |
| CC1(C)S[C@@H]2[C@H](NC(=O)[C@H](N)c3ccccc3)C(=O)N2[C@H]1C(=O)O | 3.33 | – |
| CN(C)c1ccc(C(=C2C=CC(=[N+](C)C)C=C2)c2ccccc2)cc1 | – | 0.199 µM (active) |
